These molecules were tested on Vero E6 infected with SARS-CoV-2 (assay: inhibition of SARS-CoV-2 cytopathic effect; higher = more antiviral protection, active = above 15). Conditions: 1 nM; 48 h.

SMILES	inhibition of SARS-CoV-2 cytopathic effect
CC(C)n1nc(C#Cc2ccccc2)c2c(N)ncnc21	0.9% (inactive)
Nc1ccc([As](=O)(O)O)cc1 [arsanilic-acid]	0.07% (inactive)
Nc1ccc(C(=O)NCC(=O)O)cc1 [4-aminohippuric-acid]	-2.16% (inactive)
CC(C)[C@@H](C(=O)Nc1nccs1)c1ccc(Cl)cc1	0.5% (inactive)
NC(=O)[C@H]1CCS[C@@H]2C[C@]3(CCCN3C(=O)Cc3ccc(NC(=O)COc4ccc(Cl)cc4Cl)cc3)C(=O)N12	0.49% (inactive)
CN1CCC(Nc2ncc3ncnc(Nc4ccc(F)c(Cl)c4)c3n2)CC1	0.68% (inactive)
CCCCc1nc(Cl)c(CO)n1Cc1ccc(-c2ccccc2-c2nnn[nH]2)cc1 [losartan]	0.46% (inactive)
O=C(O)Cc1cccc(OCCCN(Cc2cccc(C(F)(F)F)c2Cl)CC(c2ccccc2)c2ccccc2)c1	0.26% (inactive)
CC(C)C[C@H](NC(=O)CNC(=O)c1cc(Cl)ccc1Cl)B(O)O [ixazomib]	-2.33% (inactive)
C[C@@H](C(=O)O)c1ccc(-c2ccccc2)c(F)c1 (racemic) [flurbiprofen-(+/-)]	0.383% (inactive)
CC(=O)SC[C@@H](C)C(=O)N1CCC[C@H]1C(=O)N[C@@H](Cc1ccccc1)C(=O)O [alacepril]	-1.69% (inactive)
N[C@@H](C(=O)N[C@@H]1C(=O)N2C(C(=O)O)=C(Cl)CS[C@H]12)c1ccccc1 [cefaclor]	-2.43% (inactive)
CC1(C)Cc2c(-c3ccccc3)c(-c3ccc(Cl)cc3)c(CC(=O)O)n2C1 [licofelone]	-2.87% (inactive)
Oc1ccc(C2CNCCc3c2cc(O)c(O)c3Cl)cc1 (stereo not given) [fenoldopam]	5.49% (inactive)
FC(F)(F)c1cccc(-c2noc(-c3cc(-c4ccccc4)c(C(F)(F)F)s3)n2)c1	1.19% (inactive)
CC[C@@H](c1ccc(F)c(F)c1)n1c(C(=O)OC)c(-c2ccno2)[nH]c1=S	1.31% (inactive)
CC1(C)S[C@@H]2[C@H](NC(=O)Cc3ccccc3)C(=O)N2[C@H]1C(=O)O [benzylpenicillin]	-3.59% (inactive)
Nc1ccc(S(=O)(=O)Nc2ccc(Cl)nn2)cc1 [sulfachlorpyridazine]	0.57% (inactive)
O=C(/C=C/c1ccc(O)c(O)c1)c1ccc(O)cc1O [butein]	-0.13% (inactive)
CC(C(=O)O)c1ccc(CC2CCCC2=O)cc1 (stereo not given) [loxoprofen]	0.21% (inactive)

SMILES	inhibition of SARS-CoV-2 cytopathic effect
Cc1cc(O)c(C(=O)N[C@@H](C(=O)N[C@@H]2C(=O)N3C(C(=O)O)=C(CSc4nnnn4C)CS[C@H]23)c2ccc(O)cc2)cn1 [cefpiramide]	-0.65% (inactive)
CCCCNC(=O)[C@@H]1Cc2ccccc2N1C(=O)[C@@H](N)CC [butabindide]	1.64% (inactive)
C=CCN1CCCC1CNC(=O)c1cc2nn[nH]c2cc1OC (stereo not given) [alizapride]	0.31% (inactive)
O=Nc1c(-c2c(O)[nH]c3cc(Br)ccc23)[nH]c2ccccc12 [GSK-3-inhibitor-IX]	-0.14% (inactive)
Cc1onc(-c2ccccc2)c1C(=O)N[C@@H]1C(=O)N2[C@@H]1SC(C)(C)[C@@H]2C(=O)O [oxacillin]	0.69% (inactive)
CC(=C(CCOC(=O)C(C)C)SSC(CCOC(=O)C(C)C)=C(C)N(C=O)Cc1cnc(C)nc1N)N(C=O)Cc1cnc(C)nc1N (stereo in doubt) [sulbutiamine]	2% (inactive)
c1ccc2c(c1)Sc1ccccc1N2C[C@H]1CN2CCC1CC2 [levomequitazine]	-10.3% (inactive)
CCCC(=O)Nc1cccc(NC(=O)c2ccccc2Br)c1	1.03% (inactive)
C[C@@H]1COC(Nc2ccc3ncnc(Nc4ccc(OCc5nccs5)c(Cl)c4)c3c2)=N1	2.68% (inactive)
CNC(=O)c1ccc(-c2cnc3ncc(Cc4ccc5ncccc5c4)n3n2)cc1F	0.17% (inactive)
O=C(O)/C=C\c1c[nH]cn1 [cis-Urocanic acid]	0.865% (inactive)
CCC(=O)O[C@@H](O[P@@](=O)(CCCCc1ccccc1)CC(=O)N1C[C@H](C2CCCCC2)C[C@H]1C(=O)O)C(C)C [fosinopril]	-0.77% (inactive)
O=C(O)C(=O)c1cn(Cc2ccccc2)c2ccc(-c3ccc(OC(F)(F)F)cc3)cc12 [tiplaxtinin]	2.16% (inactive)
NC[C@H](O)c1ccc(O)c(O)c1 [norepinephrine]	1.39% (inactive)
C1CCN2C[C@@H]3C[C@@H](CN4CCCC[C@@H]34)[C@H]2C1 [sparteine-sulfate]	0.15% (inactive)
COc1ccc2c3c1O[C@H]1C[C@@H](O)C=C[C@@]31CCN(C)C2 [galantamine]	0.63% (inactive)
c1ccc(CC2=NCCN2)cc1 [tolazoline]	-0.5% (inactive)
CC(C)(C)OC(=O)N[C@H]1CCCCC/C=C\[C@@H]2C[C@@]2(C(=O)NS(=O)(=O)C2CC2)NC(=O)[C@@H]2C[C@@H](OC(=O)N3Cc4cccc(F)c4C3)CN2C1=O [danoprevir]	1.7% (inactive)
CN(C)CCN1C(=O)c2cccc3cc(NC(N)=O)cc(c23)C1=O [unbs-5162]	-0.12% (inactive)
CC(C)(COP(=O)(O)OP(=O)(O)OC[C@H]1O[C@@H](n2cnc3c(N)ncnc32)[C@H](O)[C@@H]1OP(=O)(O)O)[C@@H](O)C(=O)NCCC(=O)NCCS [coenzyme-A]	-2.14% (inactive)
